Screening data as filed in PubChem.
Most compounds without a hit are left out; they make up all but 6.7% or so of the library.
Pf Dd2 inh: P. falciparum Dd2 growth inhibition; activity change, % at 10 µM; SYBR Green, 72 h; hits give low values; 2.3% of 94,000 active; in the data active means activity change below about -80%; inconclusive means no clear call, values can overlap the other calls
C diff growth: blocks growth of Clostridium difficile; growth activity, negative = inhibition, % at 16 µg/mL (by protocol); Clostridium difficile clinical isolate growth, OD600, 24 h; hits give low values; 0.25% of 86,000 active; AID 1259249;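 active means mean growth activity at or below -80% and every replicate also at or below -80%; inconclusive means mean at or below -80% but some replicate above -80%; inactive means mean growth activity above -80%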;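 further: 0% = DMSO wells and -100% = levofloxacin 16 µg/mL wells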
T cruzi growth-1: T. cruzi proliferation inhibition; T. cruzi beta-gal in NIH3T3, GalScreen luminescence, 90 h; 5.9% of 77,000 active; AID 624255; inhibition, % at 8.34 µM;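 active means mean inhibition above about 93%, with at least 55% of replicates each passing it, limit read from the data, passing the limit was not always enough; inconclusive means only one of those two conditions holds; inactive means neither condition holds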
T cruzi growth-2: Trypanosoma cruzi proliferation inhibition; shares compounds with T cruzi growth-1; T. cruzi beta-gal in NIH3T3, GalScreen luminescence, 90 h; inhibition, % at 8.35 µM; 72% of 5,600 active; AID 651739;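 active means mean replicate inhibition above about 95% and at least 55% of replicates individually reaching it, limit read from the data; inconclusive means only one of the two criteria is met; inactive means neither criterion is met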
T cruzi growth-3: inhibitors of T. cruzi proliferation | shares compounds with T cruzi growth-1 | inhibition, % at 2.09 µM | T. cruzi beta-gal in NIH3T3, GalScreen luminescence, 90 h | 21% of 5,600 active;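 active means mean inhibition above about 95%, with at least 55% of replicates also reaching it, limit read from the data; inconclusive means meets just one of the two conditions; inactive means meets neither condition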;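 further: plate controls were neutral control median for no effect and positive control median for full effect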
3T3 cytotox: cytotoxicity in mouse NIH/3T3 fibroblasts | shares compounds with T cruzi growth-1 | cytotoxicity (signal decrease), % at 8.35 µM | 14% of 5,600 active | NIH/3T3 viability, CellTiter-Glo ATP luminescence, 90 h;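 active means mean signal decrease across replicates above about 35% based on untreated-well scatter, with enough replicates individually passing, limit read from the data; inconclusive means no rule stated though some were filed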;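 further: 0% = median of neutral control wells and 100% = median of positive control wells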
3T3 cytotox 2: NIH/3T3 (mouse) viability loss. NIH/3T3 viability, CellTiter-Glo ATP luminescence, 90 h. inhibition, % at 24.9 µM. shares compounds with T cruzi growth-1. 56% of 5,600 active;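 active means mean loss of cell viability signal at or above a set limit, and enough replicates individually reaching it; inconclusive means meets only the mean limit or only the replicate share; inactive means meets neither condition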;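 further: 0% = median of neutral control wells and 100% = median of positive control wells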
An asterisk follows results filed as active; ? = inconclusive; · = no result shown; ! = not active in a repeat.

SMILES	Pf Dd2 inh	C diff growth	T cruzi growth-1	T cruzi growth-2	T cruzi growth-3	3T3 cytotox	3T3 cytotox 2
COc1ccccc1-c1ccc2c(c1)[C@H]1[C@H](CCN1C(=O)C1CC1)[C@@H](CO)N2	4	-1	98*	107*	88	-7	1
C[C@@H]1CCCCO[C@@H](CN(C)C(=O)Nc2cccc3ccccc23)[C@@H](C)CN([C@H](C)CO)C(=O)c2cc(NS(=O)(=O)c3ccccc3)ccc2O1	-40	·	·	·	·	·	·
O=C(Nc1ccc(C(F)(F)F)cc1)Nc1ccc2c(c1)[C@@H]1C[C@@H](CC(=O)N3CCc4ccccc4C3)O[C@@H](CO)[C@@H]1O2	-52	11	77	·	·	·	·
C[C@@H]1CN([C@H](C)CO)S(=O)(=O)c2ccc(C#Cc3ccccc3F)cc2O[C@H]1CN(C)C(=O)c1ccc2c(c1)OCO2	-81*!	-4	125*	100*	106*	30	91*
COc1ccc(CN(C)C[C@@H]2OCCCC[C@@H](C)Oc3ccc(NC(=O)CCC(F)(F)F)cc3C(=O)N([C@H](C)CO)C[C@@H]2C)cc1	-22	-7	-125	·	·	·	·
CCc1cnc(N2[C@H](C#N)[C@@H](c3ccccc3)[C@@H]2CO)s1	14	1	36	·	·	·	·
C[C@H](CO)N1C[C@H](C)[C@@H](CN(C)S(=O)(=O)c2ccccc2)OCc2ccccc2-c2c(n(C)c3ccccc23)C1=O	-71	·	78	·	·	·	·
COCC#Cc1ccc2c(c1)O[C@H](CN(C)S(=O)(=O)c1ccc(C)cc1)[C@H](C)CN([C@H](C)CO)S2(=O)=O	-34	7	76	·	·	·	·
COc1ccccc1NC(=O)N1CC[C@@H]2[C@@H](CO)N(C)c3ccc(-c4ccc(F)cc4)cc3[C@@H]21	22	55	86	·	·	·	·
OC[C@H]1[C@H](c2ccc(C#Cc3ccccc3)cc2)[C@@H]2CN(Cc3cncnc3)CCCCN12	-27	11	104*	107*	80	44*	105*
O=C(C1CCCC1)N1CCCCN2[C@H](CO)[C@@H](c3ccc(-c4cccc(F)c4)cc3)[C@H]2C1	3	7	111*	104*	17	-1	104*
C[C@@H]1CN([C@@H](C)CO)C(=O)Cc2cc(NS(=O)(=O)c3cccs3)ccc2O[C@H]1CN(C)S(C)(=O)=O	4	-9	-4	·	·	·	·
C[C@@H]1CN([C@@H](C)CO)C(=O)Cc2cc(NS(=O)(=O)c3ccc(F)cc3)ccc2O[C@H]1CN(C)S(=O)(=O)c1cn(C)cn1	18	13	-24	·	·	·	·
COc1ccc(NC(=O)Nc2ccc3c(c2)C(=O)N([C@@H](C)CO)C[C@H](C)[C@H](CN(C)C)OCCCC[C@H](C)O3)cc1	-26	0	96*	64	-39	-10	4
CC(C)NC(=O)N1[C@@H](CO)[C@@H](c2ccccc2)C12CN(Cc1cc(F)cc(F)c1)C2	-18	9	·	·	·	·	·
Cn1cnc(S(=O)(=O)N2C[C@H](O)COC[C@H]3O[C@@H](CC(=O)NC4CCC4)CC[C@@H]32)c1	22	-1	·	·	·	·	·
CN(C)C(=O)C[C@H]1C[C@@H]2c3cc(NC(=O)Nc4ccc(F)cc4)ccc3O[C@@H]2[C@@H](CO)O1	13	-7	24	·	·	·	·
C[C@H]1CN([C@@H](C)CO)C(=O)c2cccc(NC(=O)Nc3ccc(F)cc3)c2O[C@H]1CN(C)S(=O)(=O)c1cccs1	4	4	-127	·	·	·	·
O=C(Nc1ccc(C(F)(F)F)cc1)Nc1ccc2c(c1)[C@@H]1C[C@H](CC(=O)N3CCc4ccccc4C3)O[C@@H](CO)[C@@H]1O2	-32	-1	153*	103*	114*	13	19
C[C@@H]1CCCCO[C@@H](CN(C)C(=O)Nc2cccc3ccccc23)[C@@H](C)CN([C@H](C)CO)C(=O)c2cc(NC(=O)Nc3cccc4ccccc34)ccc2O1	-51	·	-21	·	·	·	·
C[C@H]1CN([C@@H](C)CO)S(=O)(=O)c2ccc(-c3ccc(F)cc3)cc2O[C@H]1CN(C)C(=O)Nc1ccc(F)cc1	-25	·	120*	101*	81	62*	76*
CCCNC(=O)N1[C@H](CO)[C@@H](c2ccccc2)[C@@H]1CNC(=O)c1ccccc1	-30	-1	75	·	·	·	·
CC(C)CC#Cc1cnc2c(c1)C(=O)N([C@@H](C)CO)C[C@H](C)[C@H](CN(C)C(=O)Nc1ccccc1F)O2	-22	-4	·	·	·	·	·
CO[C@@H]1CN(C)C(=O)c2cc(NC(=O)C3CC3)ccc2OC[C@H](C)N(Cc2cc(F)ccc2F)C[C@H]1C	-71	·	109*	80	39	-2	-3
COc1cccc(-c2ccc3c(c2)[C@H]2[C@H](CCN2C(=O)C2CC2)[C@H](CO)N3)c1	-58	-18	·	·	·	·	·
SMILES	Pf Dd2 inh	C diff growth	T cruzi growth-1	T cruzi growth-2	T cruzi growth-3	3T3 cytotox	3T3 cytotox 2
CCC(=O)N(C)C[C@H]1Oc2cc(C#CC3CCCCC3)ccc2S(=O)(=O)N([C@@H](C)CO)C[C@H]1C	-63	3	111	·	·	·	·
COCC#Cc1ccc([C@H]2[C@@H](CO)N3CCCCN(S(=O)(=O)c4cccc(OC)c4)C[C@H]23)cc1	-63	17	92	·	·	·	·
CCC(=O)N1[C@H](C(=O)NCCCN(C)C)[C@@H](CO)[C@@H]2Cn3c(ccc(-c4ccccc4F)c3=O)[C@@H]21	24	-2	·	·	·	·	·
COc1ccc2c3c([nH]c2c1)[C@@H](CO)NCC31CN(C(=O)c2ccccc2)C1	-13	5	·	·	·	·	·
CNC[C@H]1Oc2ccc(NS(=O)(=O)c3cn(C)cn3)cc2CC(=O)N([C@H](C)CO)C[C@@H]1C	42	-10	-7	·	·	·	·
CN(C)C(=O)c1cccc(-c2ccc3c(c2)[C@@H]2[C@@H](CCN2C(=O)C2CCOCC2)[C@H](CO)N3)c1	3	2	?	99*	26	-14	-9
CN(C)C(=O)c1ccc(-c2ccc3c(c2)[C@H]2[C@H](CCN2C(=O)C2CC2)[C@@H](CO)N3C)cc1	-30	6	102*	101*	99*	14	25
C[C@@H]1CN([C@H](C)CO)C(=O)CCCn2cc(nn2)CO[C@H]1CN(C)C	15	·	1	·	·	·	·
O=C(C1CCC1)N1C[C@H]2[C@@H](c3ccccc31)[C@H](CO)N2C(=O)c1ccccc1	1	-6	28	·	·	·	·
COc1ccc(NC(=O)N2CCCCN3[C@@H](CO)[C@H](c4ccc(-c5ccccc5C)cc4)[C@@H]3C2)cc1	2	5	102*	101*	66	25	104*
CC(C)C#Cc1ccc2c(c1)O[C@H](CN(C)C(=O)Cc1ccccn1)[C@H](C)CN([C@H](C)CO)S2(=O)=O	-22	13	33	·	·	·	·
